AI-2 QS modul: Vibrio harveyi AI-2 quorum sensing modulators, primary screen, JMH597 strain, luminescence/OD600 ratio | AID 2094, 2009 | Vibrio harveyi JMH597 AI-2 luminescence/OD600 ratio, 9 h; active compounds read low; strain lacks LuxN and CqsS sensors; 0 = neutral-control median | activity change, % at 7.5 µM | 0.4% of 300,000 active; in the data active means activity change below about -75%, passing the limit was not always enough;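 further: luminescence divided by OD600 gain over 9 h not by final OD600 alone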
HIF activator: HIF pathway transcriptional activators, primary screen, cell-based, U2OS HRE-luciferase, luminescence; U2OS HRE-luciferase reporter; normalized: DMSO 0%, desferrioxamine 100%; activation, % at 7.5 µM (by protocol); 0.32% of 300,000 active; AID 1910, 2009;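 active means mean activation of at least 10% of the iron chelator positive control signal, with at least half of replicates also reaching 10%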
ALR inh: inhibitors of human ALR sulfhydryl oxidase, primary screen, biochemical, H2O2 detection, HRP-luminol luminescence, single point. inhibition, % (test concentration not listed). 3.8% of 290,000 active. AID 485317, 2010. FAD-linked sulfhydryl oxidase ALR (Homo sapiens), P55789. purified ALR, DTT oxidation;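 active means mean replicate inhibition above about 79%, with every replicate also reaching it, limit read from the data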
Target sequence (P55789 whole entry, looked up): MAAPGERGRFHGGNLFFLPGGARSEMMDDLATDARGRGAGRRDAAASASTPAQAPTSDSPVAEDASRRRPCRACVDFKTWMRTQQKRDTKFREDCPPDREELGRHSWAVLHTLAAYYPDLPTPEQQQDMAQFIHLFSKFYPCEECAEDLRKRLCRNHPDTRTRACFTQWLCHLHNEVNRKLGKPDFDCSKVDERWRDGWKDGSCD
SUMO Mot1 rescue: yeast Mot1-301 growth rescue at high temperature, primary screen, SUMOylation pathway inhibitor project, S. cerevisiae, ATP luminescence, 38.5C; S. cerevisiae Mot1-301 growth rescue; percent above DMSO median, 100 means doubled; growth rescue, % at 18.8 µM; 1% of 320,000 active; AID 2716, 2010;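 active means every valid replicate shows activation above 250% relative to neutral control wells; inactive means the rest, any valid replicate at or below 250%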;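 further: OY570 slx delta 5 strain wells were the positive control but not used for scaling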
Yeast Mot1 SUMO: growth restoration of Mot1-301 yeast on galactose, dose response, SUMO pathway inhibitor project, whole organism, S. cerevisiae, ATP luminescence, cherry-picked samples. growth activity, percent, % at 42 µM. shares compounds with SUMO Mot1 rescue. S. cerevisiae Mot1-301 galactose growth, 24 h; -100 = growth of slx-deleted rescue strain. AID 493004, 2010. 2,300 tested, under 10 active;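 active means Signal drops as the depositor expects, and the fitted half-maximal dose is no more than ten times the top valid tested dose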;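 further: more negative values mean stronger growth rescue toward the control strain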
* marks the source's active call; other numbers are inactive results; i = inactive; · = no result shown; + = active, no number; [ ] = dose if it differs, or a comment. This is a sample that favours compounds with a hit; in the whole collection about 4.8% have one here.

SMILES	AI-2 QS modul	HIF activator	ALR inh	SUMO Mot1 rescue	Yeast Mot1 SUMO
COC(=O)CCCC(=O)NCC1(N(C)Cc2ccccc2)Cc2ccccc2C1	11	-1	-6	387*	1
O=C(Cc1ccccc1F)Nc1cc(Cl)ccc1N1CCCC1	17	0	·	-3	·
CC1(C)CNc2cc([N+](=O)[O-])ccc2S1	-4	3	73	810*	2
NNc1nc(-c2ccccc2)nc(-c2ccccc2)c1Br	12	0	0	-21	·
COc1cc(/C=N/NC(=O)CCC(=O)NC2CCCCC2)ccc1C	27	0	-8	-10	·
O=C(CCCn1cnc([N+](=O)[O-])n1)Nc1cccc2ccccc12	37	0	-29	408*	-1
Cc1[nH]c2ccccc2c1N=Nc1ccccc1C(=O)O	10	0	0	-1	·
N=c1ncn(CC(O)CO)c2nc(N3CCOCC3)[nH]c12 (configuration not stated)	6	-1	29	457*	0
Oc1cccc2ccc(/C=C/c3ccccc3Br)nc12	37	-3	-24	528*	0
CS(=O)(=O)Nc1ccc(-c2cc(/C=C3\SC(N)=NC3=O)c[nH]c2=O)cc1	6	0	-29	-9	·
Nc1n[nH]c(N)c1N=Nc1ccccc1F	13	-1	18	219	·
Cc1ccc(S(=O)(=O)Oc2ccccc2N2C(=O)C3CC=CCC3C2=O)cc1 (configuration not stated)	-9	0	-3	+	-1
Cc1oncc1C(=O)N1CCCC(CO)(Cc2ccc(F)cc2F)C1 (configuration not stated)	12	1	0	-6	·
C[C@H]1COC(=O)[C@@H](NC(=O)OCC2c3ccccc3-c3ccccc32)C/C=C\C[C@H](CC(=O)NCCO)C(=O)N1	·	·	-5	-13	·
CCOc1ccc(C(=O)Nc2ccc(C(F)(F)F)n(C)c2=O)cc1	-9	0	-6	+	0
CCOC(=O)C1CCN(CC(C)(C)NS(=O)(=O)c2ccc(C)cc2)CC1	32	-8	-7	46	·
Cc1onc(-c2ccccc2)c1C(O)c1ccc(F)cc1 (configuration not stated)	-2	2	-4	11	·
N#Cc1c(-c2ccco2)cc(-c2cccnc2)nc1N	17	0	-31	675*	1
C[C@@]12C(=O)Nc3ccc(Br)cc3C(=O)N1[C@H]1c3ccccc3OC[C@@H]1[C@@H]2c1ccccc1	·	·	2	+	-1
COc1ccc2[nH]c(=O)c(CN(C(=O)c3ccccn3)c3ccccc3)cc2c1	9	1	21	+	1
CCC(C)NC(=O)CSc1nnc(-c2cc(-c3ccc(C)cc3)nc3ccccc23)n1N (configuration not stated)	30	0	-11	971*	1
Cc1ccc(NC(=O)CN(C)C(=O)CSc2nnc(N)s2)cc1	·	·	-3	9	·
CCOC(=O)C1ON2CCCCC2C1(O)C(F)(F)F (configuration not stated)	15	1	-3	528*	1
COc1ccc(NC(=O)CN2C(=O)c3ccccc3S2(=O)=O)cc1OC	7	0	-15	404*	0
Cc1nnc(NC(=O)c2cccc(S(=O)(=O)N3CCCC3)c2)s1	0	0	0	576*	1
SMILES	AI-2 QS modul	HIF activator	ALR inh	SUMO Mot1 rescue	Yeast Mot1 SUMO
CCN(CC(=O)NCc1ccc(F)cc1)C(=O)CCNS(=O)(=O)c1cccc(C)c1	·	·	3	-20	·
Cc1cc(C)cc(-c2nnc(SCc3ccc(C(=O)O)cc3)o2)c1	48	0	-12	4	·
Cc1nc2nc(-c3ccc(F)cc3)cn2nc1C	5	-1	-10	-9	·
CC(=O)c1sc(NS(=O)(=O)c2ccc(C)cc2)nc1-c1ccccc1	36	0	5	7	·
CCOC(=O)c1cnc2c(C)c(Cl)ccc2c1N1CCOCC1	10	0	-8	828*	1
Cc1ccc(CNCc2ccccc2Cl)cc1	35	0	2	212	·
COc1ccc2cc3c(N)nn(C(=O)c4ccccc4Cl)c3nc2c1	2	3	16	501*	0
